Several values for one entry are separate records, joined by “and”; a condition that tells them apart may be missing. Equal entries are not always repeated. A number with no mark means an inactive call. Records with an inconclusive call do not appear. Activity calls are given as the source filed them. Unless noted, calls come from the whole dose curve; as a rule, active = well fitted curve in the direction sought with a large enough effect in the repeat runs; inconclusive = weak or mixed curves; inactive = no such curve, though single readings can be large; an effect the other way counts as inactive or inconclusive.
Molecular target: Androgen receptor (Homo sapiens) (UniProt P10275)
Sequence (P10275 whole entry, looked up): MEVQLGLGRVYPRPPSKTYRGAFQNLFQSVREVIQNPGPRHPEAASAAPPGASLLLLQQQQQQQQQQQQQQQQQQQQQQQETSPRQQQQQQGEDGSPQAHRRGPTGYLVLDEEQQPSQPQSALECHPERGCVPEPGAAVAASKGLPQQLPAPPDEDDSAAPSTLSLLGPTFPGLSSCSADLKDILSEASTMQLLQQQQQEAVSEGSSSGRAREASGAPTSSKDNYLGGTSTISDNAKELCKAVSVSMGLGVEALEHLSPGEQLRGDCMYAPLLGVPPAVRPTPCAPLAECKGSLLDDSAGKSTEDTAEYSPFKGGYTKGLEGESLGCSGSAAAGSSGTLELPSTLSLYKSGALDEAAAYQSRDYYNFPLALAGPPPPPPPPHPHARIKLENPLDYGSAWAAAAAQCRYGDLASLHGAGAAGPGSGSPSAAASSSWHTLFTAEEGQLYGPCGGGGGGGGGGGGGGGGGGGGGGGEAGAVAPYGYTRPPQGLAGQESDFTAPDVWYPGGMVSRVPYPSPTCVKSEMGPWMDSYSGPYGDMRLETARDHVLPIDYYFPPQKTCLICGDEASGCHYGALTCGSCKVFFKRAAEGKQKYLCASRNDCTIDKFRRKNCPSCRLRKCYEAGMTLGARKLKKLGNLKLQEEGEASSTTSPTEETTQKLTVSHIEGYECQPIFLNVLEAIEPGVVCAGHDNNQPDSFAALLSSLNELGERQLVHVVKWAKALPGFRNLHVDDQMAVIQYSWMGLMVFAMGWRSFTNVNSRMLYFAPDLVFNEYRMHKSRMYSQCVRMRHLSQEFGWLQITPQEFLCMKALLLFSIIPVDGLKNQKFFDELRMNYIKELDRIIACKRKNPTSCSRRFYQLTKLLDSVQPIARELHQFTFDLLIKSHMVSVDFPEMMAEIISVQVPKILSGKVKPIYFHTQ
Assay: qHTS assay to identify small molecule antagonists of the androgen receptor (AR) signaling pathway (AID 743035; active = well fitted inhibition curve with a large enough effect in the signal ratio in the repeat runs, not every such curve was filed as active; the % refers to the signal ratio; note: potency is the fitted concentration of half-maximal effect)
Settings: HEK293 AR-UAS-bla, R1881-stimulated, beta-lactamase FRET, 16 h; series mostly up to 58.5 µM; activity change, negative = inhibition: at the top concentration
Method in brief: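 Fluorescence from a beta-lactamase FRET substrate (LiveBLAzer B/G, 2 h, room temperature) measured inhibition of R1881-stimulated signaling in GeneBLAzer AR-UAS-bla HEK293 cells exposed to compound for 16 h at 37C.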
% is set by controls: 0 for no effect and ±100 for the full control effect.

SMILES | activity change, negative = inhibition | Potency
O=C1OC(OC(=O)c2cccnc2Nc2cccc(C(F)(F)F)c2)c2ccccc21 (stereo not given) | -8.78% | –
O=Cc1ccc(F)cc1 | 6.41% | –
CC1=C(/C=C/C(C)=C/C=C/C(C)=C/C(=O)Nc2ccc(O)cc2)C(C)(C)CCC1 | – | 23.9 µM (active) and 14.2 µM (active)
C[C@H]1O[C@@H](O[C@H]2[C@@H](O)C[C@H](O[C@H]3[C@@H](O)C[C@H](O[C@H]4CC[C@@]5(C)[C@H](CC[C@@H]6[C@@H]5C[C@@H](O)[C@]5(C)[C@@H](C7=CC(=O)OC7)CC[C@]65O)C4)O[C@@H]3C)O[C@@H]2C)C[C@H](O)[C@@H]1O | – | 338 nM (active) and 61.7 nM (active) and 136 nM (active)

Molecular target: Androgen receptor (Homo sapiens) (UniProt P10275)
Assay: qHTS assay to identify small molecule agonists of the androgen receptor (AR) signaling pathway using the MDA cell line (AID 743040; note: nearly all actives have a fitted effect of over 20% in size)
Settings: MDA-kb2 AR-luc cells, MMTV luciferase, 16 h; series mostly up to 70.3 µM; activity change: at the top concentration
Method in brief: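 Luminescence from ONE-Glo, read after 30 min at room temperature, reflects MMTV-driven luciferase in MDA-kb2 cells (AR- and GR-responsive). Treatment lasted 16 h at 37C, 0% CO2.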

SMILES | activity change | Potency
O=C(Oc1ccccc1)c1cccc(C(=O)Oc2ccccc2)c1 | 30.7% [at 95 µM, hits give high values] | –
O=C1OC(OC(=O)c2cccnc2Nc2cccc(C(F)(F)F)c2)c2ccccc21 (stereo not given) | 0.48% | –
O=Cc1ccc(F)cc1 | -0.147% | –
Cc1ccc(N)cc1O | 6.53% | –
CC1=C(/C=C/C(C)=C/C=C/C(C)=C/C(=O)Nc2ccc(O)cc2)C(C)(C)CCC1 | – | inactive
CCC(C)(C)c1cc(O)c(C(C)(C)CC)cc1O | -1.7% | –
Cc1oc(-c2ccccc2)nc1CCOc1ccc(C[C@H](Nc2ccccc2C(=O)c2ccccc2)C(=O)O)cc1 | -9.45% | –
Clc1ccc(C(Cn2ccnc2)OCc2c(Cl)cccc2Cl)c(Cl)c1 (stereo not given) | -7.25% [at 32.5 µM, hits give high values] | –

System: not listed separately
Assay: qHTS assay to identify small molecule antagonists of the androgen receptor (AR) signaling pathway using the MDA cell line - cell viability counter screen (AID 743041; note: nearly all actives have a fitted effect of over 45% in size; note: potency is the fitted concentration of half-maximal effect)
Settings: MDA-kb2 viability, CellTiter-Fluor, 16 h, cells co-treated with R1881 androgen agonist; series mostly up to 70.3 µM; viability change, negative = cytotoxic: at the top concentration
Method in brief: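 Viability counter screen run alongside the AR antagonist reporter: cells seeded 5 h before compound, R1881 added, 16 h incubation at 37C without CO2, fluorescent CellTiter-Fluor signal quantified.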

SMILES | viability change, negative = cytotoxic | Potency
O=C(Oc1ccccc1)c1cccc(C(=O)Oc2ccccc2)c1 | 26.6% [at 95 µM] | –
Brc1ccccc1-c1ccccc1 | 23.7% | –
CNC(=S)NN | – | 48.6 µM (active)
CCCCCCCOC(=O)c1ccc(O)cc1 | – | inactive
O=C(Nc1ccc(Cl)cc1)Nc1ccc(Cl)c(C(F)(F)F)c1 | – | 23.7 µM (active)
CCCCCCCC/C=C\CCCCCCCC(=O)NCc1ccc(O)c(OC)c1 | 3.53% | –
Nc1ncnc2c1ncn2[C@@H]1O[C@H](COP(=O)(O)O)[C@@H](O)[C@H]1O | -6.82% | –
C/C=C/C=N/NC(=O)c1ccncc1 | -7.3% | –
SCCCCCCCCS | -1.29% | –
CC1=C(/C=C/C(C)=C/C=C/C(C)=C/C(=O)Nc2ccc(O)cc2)C(C)(C)CCC1 | – | 23.7 µM (active) and 44.4 µM (active)
CCC(C)(C)c1cc(O)c(C(C)(C)CC)cc1O | -0.433% | –
CCCCCCCCCCCCCC[n+]1ccccc1 | – | 4.33 µM (active)
Cc1oc(-c2ccccc2)nc1CCOc1ccc(C[C@H](Nc2ccccc2C(=O)c2ccccc2)C(=O)O)cc1 | – | 61.1 µM (active)
O=C(O)CC(=O)O | 3.29% | –
C=C(C)C(=O)OCCC[Si](Cl)(Cl)Cl | -1.96% [at 95 µM] | –
CCCCCCCCCCCCCCNCCO | -1.11% | –
O=C1OC(=O)c2cccc3cccc1c23 | -20.2% [at 95 µM] | –
c1cc2c3c(c1)ccc1cccc(c13)C2 | -2.13% [at 95 µM] | –
CCCCCCCCCC(=O)N(C)C | 9.91% [at 95 µM] | –
C[C@H]1O[C@@H](O[C@H]2[C@@H](O)C[C@H](O[C@H]3[C@@H](O)C[C@H](O[C@H]4CC[C@@]5(C)[C@H](CC[C@@H]6[C@@H]5C[C@@H](O)[C@]5(C)[C@@H](C7=CC(=O)OC7)CC[C@]65O)C4)O[C@@H]3C)O[C@@H]2C)C[C@H](O)[C@@H]1O | – | inactive
NCCCCCCNCCCCCCN | -4.81% | –
Clc1ccc(C(Cn2ccnc2)OCc2c(Cl)cccc2Cl)c(Cl)c1 (stereo not given) | -1.8% [at 32.5 µM] | –
S=C(SSSSSSC(=S)N1CCCCC1)N1CCCCC1 | – | 1.51 µM (active)
Oc1ccc(-c2ccc(O)cc2)cc1 | 4.49% [at 95 µM] | –

Molecular target: Androgen receptor (Homo sapiens) (UniProt P10275)
Assay: qHTS assay to identify small molecule antagonists of the androgen receptor (AR) signaling pathway using the MDA cell line (AID 743042; note: nearly all actives have a fitted effect of over 55% in size; note: potency is the fitted concentration of half-maximal effect)
Settings: MDA-kb2 AR-luc, MMTV luciferase, R1881 antagonist, 16 h; series mostly up to 70.3 µM; activity change, negative = inhibition: at the top concentration
Method in brief: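 MDA-kb2 cells (human breast carcinoma, stably carrying an MMTV-luciferase reporter responsive to AR and GR) were plated at 3,000 cells/well and preincubated 5 hr at 37C, then given compound plus R1881 agonist for 16 h. ONE-Glo luminescence was read.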

SMILES | activity change, negative = inhibition | Potency
O=C(Oc1ccccc1)c1cccc(C(=O)Oc2ccccc2)c1 | 52.8% [at 95 µM] | –
O=C1OC(OC(=O)c2cccnc2Nc2cccc(C(F)(F)F)c2)c2ccccc21 (stereo not given) | 1.44% | –
O=Cc1ccc(F)cc1 | 6.57% | –
CC1=C(/C=C/C(C)=C/C=C/C(C)=C/C(=O)Nc2ccc(O)cc2)C(C)(C)CCC1 | – | 29.8 µM (active) and 28 µM (active)
CCC(C)(C)c1cc(O)c(C(C)(C)CC)cc1O | -10.7% | –
Clc1ccc(C(Cn2ccnc2)OCc2c(Cl)cccc2Cl)c(Cl)c1 (stereo not given) | -13% [at 32.5 µM] | –

System: not listed separately
Assay: qHTS assay to identify small molecule antagonists of the thyroid receptor (TR) signaling pathway - cell viability counter screen (AID 743064); note: nearly all actives have a fitted effect of over 50% in size; note: potency is the fitted concentration of half-maximal effect
Settings: GH3.TRE-Luc viability, CellTiter-Fluor, 24 h; series mostly up to 70.3 µM; activity change, negative = cytotoxic: at the top concentration
Method in brief: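 CellTiter-Fluor readout, 30 min at 37 °C/5% CO2, following 23.5 h incubation of GH3.TRE-Luc cells with test compound and 1 nM T3 (final).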

SMILES | Potency | activity change, negative = cytotoxic
CCCCCCCOC(=O)c1ccc(O)cc1 | 61.1 µM (active) | –
CCCCCCCC/C=C\CCCCCCCC(=O)NCc1ccc(O)c(OC)c1 | 6.68 µM (active) | –
O=Cc1ccc(F)cc1 | – | 7.6%
SCCCCCCCCS | – | 1.64%
CCCCCCCCCCCCCOP(=O)(O)O | – | 12.4%
CCC(C)(C)c1cc(O)c(C(C)(C)CC)cc1O | – | -2.91%
CCCCCCCCCCCCCC[n+]1ccccc1 | 6.86 µM (active) | –
Cc1oc(-c2ccccc2)nc1CCOc1ccc(C[C@H](Nc2ccccc2C(=O)c2ccccc2)C(=O)O)cc1 | 27.3 µM (active) | –
Cc1nc(Nc2ncc(C(=O)Nc3c(C)cccc3Cl)s2)cc(N2CCN(CCO)CC2)n1 | 18.8 µM (active) | –
CCCCCCCCCCCCCCNCCO | – | -20.8%
O=C1OC(=O)c2cccc3cccc1c23 | – | -12% [at 95 µM]
NCCCCCCNCCCCCCN | – | -12.3%
Oc1ccc(-c2ccc(O)cc2)cc1 | – | 0% [at 95 µM]

From PubChem BioAssay (Tox21)
